The values that follow come from the supplement of paper PMC9794691.

For test [1], the system named is H1975. Nature of the test: area under confluence curve of compound monotherapy; compare to DMSO control AUC of the same experiment (AUC (confluence x time, arbitrary)). In short, it runs like this: (§1)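 Adenocarcinoma lines were grown in RPMI 1640 with 10% FBS at 37 °C and 5% CO2, seeded at 20,000–30,000 cells/well in 48-well plates, and treated the next day with test compound alone at one dose: 1 uM or the highest dose giving <50% parental inhibition. Every 3–4 days the wells were washed with PBS and the drug was refreshed, and medium was drug-free from the DTP stage (10–21 days). IncuCyte tracked confluence until wells given only an EGFR inhibitor regrew. Area under the confluence curve was calculated in Prism, taking the median of triplicates where run, and set beside the vehicle value from the same experiment.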

The test system of test [2] is HCC2279. Described as above. An outline of the steps:
as §1

The subject of test [3] is HCC2935. The test is described as above. An outline of the steps: as §1
For test [4], the system named is HCC4006. Described as above. In short, it runs like this: as §1
Test [5] relates to HCC827. Described as above. An outline of the steps: as §1
Test [6] deals with II-18. The test is described as above. In short, it runs like this: as §1
Another test has as its system PC9. Nature of the test: area under confluence curve of osimertinib + compound combination regimen (DTP regrowth); compare to osimertinib-only DTP control AUC of the same experiment (AUC (confluence x time, arbitrary)). The conditions noted are these: test compound dose 1000 nM. An outline of the steps: (§2)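 Two schedules were compared in EGFR-mutant NSCLC lines. In one, the EGFR inhibitor and a fixed-dose test compound were given together up to the persister stage (10–21 days), followed by drug-free medium. In the other, the inhibitor alone came first and the test compound second. Prism calculated the area under the IncuCyte confluence–time curve, taking the median of triplicates where these were available.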

Test [7] has as its system H1975. The description is as above. The note with it: test compound dose 1000 nM, DMSO control AUC in same experiment: 14522. An outline of the steps:
as §2

Test [8] relates to HCC2279. Described as above. The conditions noted are these: test compound dose 1000 nM, DMSO control AUC in same experiment: 29252. In short, it runs like this: as §2
Test [9] relates to HCC2935. The test is described as above. The note with it: test compound dose 1000 nM, DMSO control AUC in same experiment: 11459. An outline of the steps:
as §2

Test [10] concerns HCC4006. Described as above. The note with it: test compound dose 1000 nM, DMSO control AUC in same experiment: 16794. In short, it runs like this:
as §2

Test [11] deals with HCC827. The description is as above. The note with it: test compound dose 1000 nM, DMSO control AUC in same experiment: 43928. An outline of the steps: as §2
Test [12] has as its system II-18. Described as above. The conditions noted are these: test compound dose 1000 nM, DMSO control AUC in same experiment: 23373. In short, it runs like this: as §2

Take `O=C(c1cc(Cc2n[nH]c(=O)c3ccccc23)ccc1F)N1CCN(C(=O)C2CC2)CC1` [Olaparib]: the “area under confluence curve” value stood at 12200 in the test on H1975 [1] (1000 nM, DMSO control AUC in same experiment: 15857); 14700 in the test with HCC2279 [2] (1000 nM, DMSO control AUC in same experiment: 14404); 20800 in the test on HCC2935 [3] (1000 nM, DMSO control AUC in same experiment: 19215); 19900 in the test with HCC4006 [4] (1000 nM, DMSO control AUC in same experiment: 18415); 20700 with HCC827 [5] (1000 nM, DMSO control AUC in same experiment: 21320); 10800 in the test with II-18 [6] (1000 nM, DMSO control AUC in same experiment: 11834).
Take `COc1cc(CCc2cc(NC(=O)c3ccc(N4CC(C)NC(C)C4)cc3)n[nH]2)cc(OC)c1` (configuration not stated): the “area under confluence curve” value with H1975 [1] (1000 nM, DMSO control AUC in same experiment: 14522) was 17400; in the test with HCC2279 [2] (1000 nM, DMSO control AUC in same experiment: 29252) it was 28700; with HCC2935 [3] (1000 nM, DMSO control AUC in same experiment: 11459), 11000; with HCC4006 [4] (1000 nM, DMSO control AUC in same experiment: 16794) it was 15300; with HCC827 [5] (1000 nM, DMSO control AUC in same experiment: 43928), 46400; in the test with II-18 [6] (1000 nM, DMSO control AUC in same experiment: 23373), 19700.
`NC1(C(=O)N[C@@H](CCO)c2ccc(Cl)cc2)CCN(c2nc[nH]c3nccc2-3)CC1` [Capivasertib]: the “area under confluence curve” value came out at 22500 in the test with H1975 [1] (300 nM, DMSO control AUC in same experiment: 26010); 28500 in the test with HCC2279 [2] (300 nM, DMSO control AUC in same experiment: 29252); 6510 in the test with HCC2935 [3] (300 nM, DMSO control AUC in same experiment: 11459); 16700 in the test with HCC4006 [4] (300 nM, DMSO control AUC in same experiment: 16794); 28500 in the test with HCC827 [5] (300 nM, DMSO control AUC in same experiment: 27404); 11600 in the test with II-18 [6] (300 nM, DMSO control AUC in same experiment: 13556).
For `C[C@@]1(C(=O)Nc2ccc(F)nc2)CCCN1c1nc(Nc2cc(C3CC3)n[nH]2)c2cccn2n1`, the “area under confluence curve” value with H1975 [1] (100 nM, DMSO control AUC in same experiment: 16540) was 17600; in the test on HCC2279 [2] (100 nM, DMSO control AUC in same experiment: 14404), 15900; with HCC2935 [3] (100 nM, DMSO control AUC in same experiment: 19215) it was 20700; in the test on HCC4006 [4] (100 nM, DMSO control AUC in same experiment: 18415), 20100; with HCC827 [5] (100 nM, DMSO control AUC in same experiment: 21320) it was 21300; in the test on II-18 [6] (100 nM, DMSO control AUC in same experiment: 11834), 9980.
For `O=C(CCCCCCC(=O)Nc1ccccc1)NO` [Vorinostat] + C=CC(=O)Nc1cc(Nc2nccc(-c3cn(C)c4ccccc34)n2)c(OC)cc1N(C)CCN(C)C [osimertinib], the “area under confluence curve” value turned out to be 7830 with PC9 (dosing schedule: sequential, osimertinib-only DTP control AUC in same experiment: 12065, DMSO control AUC in same experiment: 48219); 6670 with PC9 (dosing schedule: sequential, osimertinib-only DTP control AUC in same experiment: 14002, DMSO control AUC in same experiment: 31239); 7410 in the test with PC9 (dosing schedule: upfront, osimertinib-only DTP control AUC in same experiment: 22175, DMSO control AUC in same experiment: 31239); 10400 in the test on PC9 (dosing schedule: upfront, osimertinib-only DTP control AUC in same experiment: 22645, DMSO control AUC in same experiment: 48219).
Consider `CS(=O)(=O)CCNCc1ccc(-c2ccc3ncnc(Nc4ccc(OCc5cccc(F)c5)c(Cl)c4)c3c2)o1` [Lapatinib] + C=CC(=O)Nc1cc(Nc2nccc(-c3cn(C)c4ccccc34)n2)c(OC)cc1N(C)CCN(C)C [osimertinib], for which the “area under confluence curve” value came out at 21600 with PC9 (dosing schedule: sequential, osimertinib-only DTP control AUC in same experiment: 16279, DMSO control AUC in same experiment: 29345) and 18300 in the test on PC9 (dosing schedule: upfront, osimertinib-only DTP control AUC in same experiment: 19769, DMSO control AUC in same experiment: 29345).
`COc1cc(CCc2cc(NC(=O)c3ccc(N4CC(C)NC(C)C4)cc3)n[nH]2)cc(OC)c1` (configuration not stated) + C=CC(=O)Nc1cc(Nc2nccc(-c3cn(C)c4ccccc34)n2)c(OC)cc1N(C)CCN(C)C [osimertinib]: the “area under confluence curve” value with H1975 [7] (dosing schedule: sequential, osimertinib-only DTP control AUC in same experiment: 12533) amounted to 3690; with H1975 [7] (dosing schedule: upfront, osimertinib-only DTP control AUC in same experiment: 18969), 17800; with HCC2279 [8] (dosing schedule: sequential, osimertinib-only DTP control AUC in same experiment: 20224), 10100; with HCC2279 [8] (dosing schedule: upfront, osimertinib-only DTP control AUC in same experiment: 43517), 18500; in the test on HCC2935 [9] (dosing schedule: sequential, osimertinib-only DTP control AUC in same experiment: 9121), 9140; in the test with HCC2935 [9] (dosing schedule: upfront, osimertinib-only DTP control AUC in same experiment: 12748), 11800. Further, the “area under confluence curve” value was 14900 with HCC4006 [10] (dosing schedule: sequential, osimertinib-only DTP control AUC in same experiment: 22375); 8920 with HCC4006 [10] (dosing schedule: upfront, osimertinib-only DTP control AUC in same experiment: 24440); 3350 with HCC827 [11] (dosing schedule: sequential, osimertinib-only DTP control AUC in same experiment: 5666); 7760 in the test on HCC827 [11] (dosing schedule: upfront, osimertinib-only DTP control AUC in same experiment: 19044); 2610 in the test with II-18 [12] (dosing schedule: sequential, osimertinib-only DTP control AUC in same experiment: 7374); 11500 in the test with II-18 [12] (dosing schedule: upfront, osimertinib-only DTP control AUC in same experiment: 15065).
